# PINK1 expr mod: modulators of PINK1 expression; 0.2% of 410,000 active; Potency, µM (top dose mostly 76.6 µM), without a hit: at the highest dose activation (PINK1 increase), usual class: activators; PINK1 immunofluorescence, high-content cytometry, 24 h; active means well fitted activation curve with a large enough effect; inconclusive means small, poorly fitted or top-dose-only effect; cell line not stated here; further: % of control where 0% means no effect; nearly all actives have a fitted effect of over 65% in size
#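 PINK1 protein, normally rapidly degraded, was detected by immunofluorescence after 24 hour compound treatment of a stable cell line. Titration data (5 concentrations) came from laser-scanning cytometry, with CCCP-treated wells as controls.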
# GLS inhibitor: inhibitors of human glutaminase (GLS). O94925. GLS enzymatic activity, qHTS titration. Potency, µM (doses to about 45.5 µM), without a hit: at the highest dose activity change, negative = inhibition, hits mostly inhibitors. 0.21% of 410,000 active; further: on the % scale 0 is the no-effect control and ±100 the full control effect
#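 Enzyme dispensed in phosphate buffer (45 mM, pH 8.2, 0.02% Tween-20), compounds pinned in, then 1 mM L-glutamine solution and the glutamate oxidase–HRP–Amplex Red mix added; fluorescence read immediately and again after 30 min at room temperature.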
# Epigenetic reg: epigenetic control regulation, reporter derepression; murine LDR cells, GFP reporter derepression, 30 h; Potency, µM (doses to about 53.9 µM), inactives show at the top dose GFP activation, most hits filed as activators; 0.2% of 280,000 active; AID 1865; further: % of control where 0% means no effect; nearly all actives have a fitted effect of over 60% in size
#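 In this reporter-derepression format, murine cells bearing a silenced integrated CMV-GFP locus incubate with test compound (30 h, 37 C), then are washed and imaged; fluorescent objects of 20–120 um count as induced cells.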
# Vif-APOBEC3F blk: blocks the Vif interaction with APOBEC3F | Potency, µM (series often up to 46.1 µM), without a hit: at the top dose activity, negative = active | 0.2% of 390,000 active | HeLa A3F-eYFP + Vif (tagged APOBEC3F with the HIV-1 protein that degrades it), YFP fluorescence increase; further: % of control where 0% means no effect; nearly all actives have a fitted effect of over 65% in size
#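 HeLa cells stably expressing A3F-eYFP plus Vif, plated and incubated overnight at 37 deg C, then exposed to compounds overnight at 37 deg C. Blocked degradation read as raised yellow fluorescence (Ex 488/Em 500-530).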
# Vif-APOBEC3G blk: inhibitors of Vif-APOBEC3G interaction | HeLa A3G-eYFP + Vif (tagged APOBEC3G with the HIV-1 protein that degrades it), YFP fluorescence, overnight | AID 602310 | Q9HC16 | 0.076% of 410,000 active | Potency, µM (doses to about 46.1 µM), inactives show at the top dose activity, negative = active, actives largely listed as inhibitors; further: on the % scale 0 is the no-effect control and ±100 the full control effect; nearly all actives have a fitted effect of over 60% in size
# Target sequence (Q9HC16 whole entry, looked up): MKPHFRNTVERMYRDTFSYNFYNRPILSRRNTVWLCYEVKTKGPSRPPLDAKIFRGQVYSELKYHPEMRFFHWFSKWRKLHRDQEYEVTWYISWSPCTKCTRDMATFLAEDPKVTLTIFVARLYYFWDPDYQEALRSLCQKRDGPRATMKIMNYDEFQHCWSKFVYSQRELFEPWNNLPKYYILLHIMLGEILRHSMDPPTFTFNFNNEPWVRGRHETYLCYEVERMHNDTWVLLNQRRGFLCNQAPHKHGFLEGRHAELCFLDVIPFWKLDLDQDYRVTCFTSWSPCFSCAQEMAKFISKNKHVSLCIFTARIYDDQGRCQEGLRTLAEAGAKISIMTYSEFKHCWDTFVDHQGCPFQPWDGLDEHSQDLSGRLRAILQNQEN
#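 Read-out is eYFP fluorescence (Ex 488/Em 500-530) from Vif-expressing HeLa A3G-eYFP cells; more signal means A3G escaped Vif-mediated degradation. Cells plated overnight, compound pinned in, incubated overnight at 37 deg C.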
# Numbers without * were called inactive; ? = inconclusive; / = no result shown. A selection: hits, their analogues and other compounds. The true share with any hit is near 0.7%. Unless noted, the call rests on the fitted dose curve; in most records, active means well fitted curve in the direction sought with a large enough effect; inconclusive means small, poorly fitted or top-dose-only effect, or another doubt; inactive means no such curve, though single readings can be large; an effect the other way counts as inactive or inconclusive. Potency means the concentration at half of the fitted maximal effect.
SMILES,PINK1 expr mod,GLS inhibitor,Epigenetic reg,Vif-APOBEC3F blk,Vif-APOBEC3G blk
CON=C(C(=O)NC1C(=O)N2C(C(=O)O)=C(CSc3nc(=O)c(=O)[nH]n3C)CSC12)c1csc(N)n1 (stereo not drawn),0.3%,17.8µM*,/,4.3%,2.6%
Oc1ccc(/C=N/N2CCCCC2)c(O)c1,1.7%,6.31µM*,/,-26.7%,1.7%
c1coc(-c2nnc(-c3ccco3)nn2)c1,-0.5%,7.94µM*,/,1.1%,-0.5%
O=C(NCCCSc1ccccc1)c1cc(Cl)ccc1O,17.8µM*,12.2%,/,2.4%,1.0%
CC(NC(=S)NCCc1ccccc1)C(c1cccs1)N1CCN(Cc2ccccc2)CC1 (stereo not drawn),15.8µM*,-0.3%,1.4%,3.8%,-0.2%
COc1cccc(-c2nc3cc(SC)ccc3cc2CN(C(=O)c2sccc2C)C2CC2)c1,0.6%,/,/,/,/
Cc1cccc2sc(NNC(=O)c3ccc(S(=O)(=O)N4CC(C)CC(C)C4)cc3)nc12 (stereo not drawn),39.8µM*,25.5%,1.7%,-28.4%,-3.1%
Oc1sc(C=Nc2ccc(F)cc2)c2ccccc12,6.6%,6.8%,?,2.82µM*,?
COC(=O)[C@@H]1CCCN1Cc1ccc2c(c1)CN(Cc1cccn1-c1ccc(Cl)cn1)CCO2,-0.6%,/,/,/,/
Cc1ccc(NC(=O)/C=C/c2ccc([N+](=O)[O-])s2)cc1,?,0.6%,8.91µM*,7.94µM*,3.16µM*
COC(=O)C1CCCCN1Cc1ccc2c(c1)CN(Cc1cnn(-c3ccccc3)c1)CCO2 (stereo not drawn),0.3%,/,/,/,/
CO[C@@H]1[C@@H]([C@H](C)[C@@H]2O[C@@]3(CC[C@@](C)([C@H]4CC[C@@](C)([C@H]5O[C@H]([C@H]6O[C@](C)(O)[C@H](C)C[C@@H]6C)C[C@H]5O[C@H]5C[C@@H](OC)[C@H](OC)[C@@H](C)O5)O4)O3)C[C@@H](O)[C@@H]2C)O[C@@](O)(CC(=O)O)[C@H](C)[C@H]1OC,/,-1.5%,/,/,/
Cc1nn(-c2ccccc2)c(Cl)c1/C=N/Nc1ccc(Cl)c(C(=O)O)c1,-1.2%,15.8µM*,-3.0%,9.2%,-8.2%
COc1cccc(C2(CC(=O)N3CCCOc4c(cccc4OC)C3)CC(=O)N(C)C2=O)c1 (stereo not drawn),-0.6%,/,/,/,/
CC(C)c1ccc(C2NC(=O)c3c(sc4c3CCN(C)C4)N2)cc1 (stereo not drawn),1.5%,15.8µM*,-0.6%,?,-4.8%
CCOc1ccc(/C=C(\C#N)C(=O)Nc2cccnc2)cc1,0.1%,-16.9%,0.0%,-0.5%,0.2%
CN(C)CCCN1C(=O)c2cccc3cccc(c23)C1=O,-0.4%,3.9%,/,-14.2%,5.1%
Cc1csc(SCC(=O)N2CCOc3ccc(C(O)C4CCCCC4)cc3C2)n1 (stereo not drawn),0.7%,/,/,/,/
COc1cc(N=c2c([N+](=O)[O-])nn(-c3ccc4c(c3)OCCO4)n2O)cc(OC)c1,-2.1%,15.5%,1.0%,-0.6%,-27.9%
CCOc1cc(C(=O)Nc2cnccn2)cc(OCC)c1OCC,14.1µM*,1.2%,0.7%,-8.1%,?
CC(=O)Oc1ccc2ccccc2c1C(NC(=O)Cc1ccccc1)c1ccc(Cl)cc1 (stereo not drawn),14.1µM*,-6.5%,-1.2%,-8.0%,-3.1%
CC(=O)Nc1ccccc1-c1nc(CNC(=O)c2cc(C)ccc2C)c(C)o1,0.8%,/,/,/,/
COC(=O)c1cc(NC(=O)CC2SC(=Nc3ccccc3)N(CCc3c[nH]c4ccccc34)C2=O)cc(C(=O)OC)c1 (stereo not drawn),0.9%,25.1µM*,2.5%,3.9%,-17.9%
CCN(CC)CCC[C@H](C)Nc1c2ccc(Cl)cc2nc2ccc(OC)cc12,/,24.0%,3.55µM*,/,/
Cc1c(C(=O)N2CCCC2)sc2ncnc(NCCCN3CCOCC3)c12,1.7%,/,/,/,/
SMILES,PINK1 expr mod,GLS inhibitor,Epigenetic reg,Vif-APOBEC3F blk,Vif-APOBEC3G blk
C=CCCc1ccc(C#N)c(SCc2c(C(=O)OCC)c3cc(OC(C)=O)c(Br)cc3n2C)n1,1.6%,1.1%,12.6µM*,-8.3%,1.1%
O=C1c2ccccc2-c2nc3ccccc3cc21,0.1%,-5.6%,/,2.82µM*,-7.9%
Cc1ccc(C(=O)N/N=C(/CC(=O)c2cccs2)C(F)(F)F)cc1,44.7µM*,-1.1%,-0.1%,-5.3%,-8.9%
CC(C)(C)NC(=O)C(c1ccco1)N(C(=O)Cn1nnc(-c2ccc(F)cc2)n1)c1cccc(F)c1 (stereo not drawn),12.6µM*,1.1%,-2.0%,-12.6%,-6.2%
CN(C)c1ccc(/C=N/NC(=O)c2ccccc2)cc1,9.7%,0.0%,2.2%,-6.4%,?
C(=C\c1nc(N2CCCCCC2)c2ccccc2n1)/c1ccccc1,35.5µM*,1.5%,2.6%,?,-1.4%
Nc1c(C(=O)Nc2ccc(S(=O)(=O)N3CCCC3)cc2)sc2nc3ccc(OC(F)(F)F)cc3cc12,?,4.0%,7.94µM*,22.4µM*,?
COc1ccc(CNC(=O)CSc2ncc3c(n2)-c2cc(Cl)ccc2N(Cc2ccccc2)S3(=O)=O)cc1,-0.4%,0.9%,3.2%,7.7%,0.9%
COc1ccc(NC(=O)CSC2=Nc3ccccc3C3=NC(CC(=O)NCc4ccc(F)cc4)C(=O)N23)cc1 (stereo not drawn),2.6%,-3.0%,0.0%,7.0%,-1.2%
CCN1CCCC1CNC(=O)c1cnn(-c2nccc(-c3cc(OC)ccc3OC)n2)c1C (stereo not drawn),-0.8%,/,/,/,/
Cc1ccccc1/C=C/c1cc[n+](C)cc1,2.2%,1.6%,4.9%,4.7%,2.1%
Cc1cc(C)n(-c2cccc(C(=O)NCC3Cc4cccc(-c5cccnc5)c4O3)c2)n1 (stereo not drawn),1.0%,/,/,/,/
Cc1ccccc1C1(CC(=O)N2CCCCC2C)CC(=O)N(Cc2cccnc2)C1=O (stereo not drawn),-0.7%,/,/,/,/
Cc1ccn2c(NC(=O)c3cccs3)c(-c3ccccc3)nc2c1,0.2%,50.9%,1.0%,?,-3.2%
CN(CC(=O)Nc1c(Cl)cccc1Cl)C(=O)c1ccccc1SCC(=O)N1CCCC1,0.2%,15.8µM*,/,-19.1%,0.8%
COc1cccc(C(=O)NCc2nc(-c3cccc(NC(=O)c4ccoc4C)c3)oc2C)c1OC,0.0%,/,/,/,/
COc1ccc(C(=O)N2CCCC(c3nc(SCc4ccccn4)ncc3C)C2)cc1F (stereo not drawn),0.0%,/,/,/,/
CC(=O)Nc1ccc(C2=CC(=O)C[C@H](c3ccc(Cl)cc3)C2)cc1,5.5%,2.3%,/,22.4µM*,?
Oc1cccc(Nc2nc(O)c(/C=C3\C=Nc4ccccc43)s2)c1,3.9%,0.6%,1.5%,11.2µM*,4.47µM*
